Experimental data: publication PMC4336329 (PLoS ONE, 2015)
Screen size: about 310,000 compounds; about 14,000 (4.5%) showed an effect of 50% or more. Effects have a minus sign here. This is one part of a sample in which strong results are shown more often than they occur.

Molecular target: human ether-à-go-go-related gene (hERG) potassium channel (human, UniProt Q12809)
Test: primary screen, population patch clamp on CHO cells stably expressing hERG; higher = less effect of the substance
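Further: peak tail current of the secondary pulse compared with the same well before compound.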

Sequence of human ether-à-go-go-related gene (hERG) potassium channel (Q12809 whole entry, looked up): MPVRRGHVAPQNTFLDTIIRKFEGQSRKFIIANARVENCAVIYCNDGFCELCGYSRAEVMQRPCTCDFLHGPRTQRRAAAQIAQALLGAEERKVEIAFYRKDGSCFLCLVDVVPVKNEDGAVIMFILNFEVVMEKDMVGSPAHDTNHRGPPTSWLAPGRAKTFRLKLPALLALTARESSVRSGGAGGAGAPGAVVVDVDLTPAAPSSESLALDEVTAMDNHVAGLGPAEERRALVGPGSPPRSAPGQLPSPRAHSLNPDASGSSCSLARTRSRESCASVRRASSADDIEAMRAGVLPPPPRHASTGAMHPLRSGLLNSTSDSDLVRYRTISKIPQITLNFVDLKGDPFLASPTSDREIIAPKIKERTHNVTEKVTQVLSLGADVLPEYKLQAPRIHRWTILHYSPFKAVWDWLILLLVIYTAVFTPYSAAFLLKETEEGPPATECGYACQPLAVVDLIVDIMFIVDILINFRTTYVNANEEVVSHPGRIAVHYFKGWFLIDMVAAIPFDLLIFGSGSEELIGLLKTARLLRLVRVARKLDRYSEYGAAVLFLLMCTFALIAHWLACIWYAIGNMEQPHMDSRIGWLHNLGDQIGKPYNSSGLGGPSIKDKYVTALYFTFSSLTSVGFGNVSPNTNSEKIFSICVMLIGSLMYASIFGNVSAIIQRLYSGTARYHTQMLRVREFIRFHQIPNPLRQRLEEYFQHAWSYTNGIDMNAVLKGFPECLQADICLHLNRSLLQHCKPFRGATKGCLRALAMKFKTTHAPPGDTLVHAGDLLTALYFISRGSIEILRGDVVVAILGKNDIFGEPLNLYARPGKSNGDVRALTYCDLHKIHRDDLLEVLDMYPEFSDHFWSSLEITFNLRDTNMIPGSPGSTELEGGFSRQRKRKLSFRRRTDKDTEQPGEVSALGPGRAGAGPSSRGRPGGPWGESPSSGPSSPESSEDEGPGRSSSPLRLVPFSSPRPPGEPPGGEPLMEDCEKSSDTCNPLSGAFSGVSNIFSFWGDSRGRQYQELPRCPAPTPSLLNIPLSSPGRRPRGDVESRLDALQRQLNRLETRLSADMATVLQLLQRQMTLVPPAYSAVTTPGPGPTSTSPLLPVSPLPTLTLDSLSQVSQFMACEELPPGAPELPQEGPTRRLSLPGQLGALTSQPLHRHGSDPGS

Row | Structure (SMILES) | hERG current change (%, negative = inhibition) at 10uM
1 | Cc1cc2cc(CNC(=O)Nc3ccc(Cl)c(Cl)c3)ccc2n1C | 2.71%
2 | CC(C)CCN1CCN(Cc2cccc(-n3cccn3)c2)CC1CCO (stereo not shown) | -57.6%
3 | CCC(=O)N1CCN(c2ccc(NC(=S)NC(=O)c3cccc([N+](=O)[O-])c3)cc2)CC1 | 2.13%
4 | Cc1ccc(-n2nnnc2-c2ccco2)cc1 | -2.37%
5 | O=C1CCCc2c1cc(C(=O)Nc1ccc(Br)cn1)c(=O)n2-c1ccccc1 | -2.93%
6 | O=C(CN1CCOCC1)N1CCN(c2ccc([N+](=O)[O-])cc2)CC1 | -71.6%
7 | COc1cc(Nc2c3c(nc4ccccc24)CCC3)cc(OC)c1OC | -60%
8 | CN(CC1COc2ccccc2O1)C(=O)c1ccc(Cl)c(S(=O)(=O)N2CCCCCC2)c1 (stereo not shown) | -25.8%
9 | Cc1cc(C)n(C(=O)COc2ccccc2C)n1 | -3.33%
10 | Cc1ccc(CNC(=O)CCCNS(=O)(=O)c2cccc3nonc23)cc1 | -11.4%
11 | Cc1ccc2nc3c(cc(C(=O)NCCCn4ccnc4)n3C)c(=O)n2c1 | -34.1%
12 | CCc1ccc(NC(=O)CS(=O)CC(=O)NC(C)CCc2ccco2)cc1 (stereo not shown) | 9.65%
13 | CCOC(=O)c1c(CN2CCN(c3ccccc3)CC2)oc2ccc(O)cc12 | -4.3%
14 | CCOC(=O)C1=C(c2ccccc2)O/C(=C(/C(=O)OC)C(F)(F)F)S1 | -3.45%
15 | O=C(COC(=O)c1cccnc1Nc1cccc(C(F)(F)F)c1)NCCN1C(=O)CSC1=O | -58.7%
16 | O=C(c1cnn2ccccc12)N1CCc2ccccc21 | 0.772%
17 | O=C(O)CCC(=O)Nc1ccccc1C(=O)Nc1ccccc1 | 15.6%
18 | c1ccc(Cc2nnc(N3CCCCC3)c3ccccc23)cc1 | -26.7%
19 | CCOc1cc(N2CCOCC2)c(OCC)cc1NC(=O)CN1C(=O)C2CC=CCC2C1=O (stereo not shown) | -8.84%
20 | Cn1c(SCC(=O)O)nnc1-c1cccc(NC(=O)c2cccc3ccccc23)c1 | 7.15%
21 | Cl.c1ccc(N2CCCCC2)c(NC2=NCCC2)c1 | -15.5%
22 | O=C(c1cccc(NS(=O)(=O)c2cccc([N+](=O)[O-])c2)c1)N1CCOCC1 | 24.3%

Row | Structure (SMILES) | hERG current change (%, negative = inhibition) at 10uM
23 | CC#CCCc1nc2ccccc2c(=O)n1N | 15.9%
24 | C=CCn1c(SCC(=O)N2CCc3ccccc3C2)nc2sc(C)cc2c1=O | -7.46%
25 | Cc1nc2ccccc2c(=O)n1Cc1ccc([N+](=O)[O-])cc1 | -74.4%
26 | Cc1cccc(-c2ncc(CN3CCN(C4CCCC4)C(CCO)C3)cn2)c1 (stereo not shown) | -46.7%
27 | O=C(CN1CC=C(c2ccccc2)CC1)Nc1c(Cl)cccc1Cl | 4.21%
28 | Cc1nc2cc(F)ccc2n1C1CCN(S(=O)(=O)c2ccccc2)CC1 | -48.6%
29 | CN(C)C1=NC[C@H](Cc2ccccc2)N1CCc1ccc(F)cc1 | -60.6%
30 | Cc1cccc(C)c1NC(=O)CNC(=O)C1CCCC1 | 2.19%
31 | COc1ccc(N2CCN(C3CCCN(Cc4cccc(C)c4)C3)CC2)cc1 (stereo not shown) | -32.8%
32 | COC(=O)C(NC(=O)c1ccc(OC)cc1)(Nc1ncc(S(=O)(=O)c2ccc([N+](=O)[O-])cc2)s1)C(F)(F)F (stereo not shown) | -5.41%
33 | C/C(=N\O)C1(C)N(O)C(C)(C)C(c2ccco2)=[N+]1[O-] (stereo not shown) | 22.2%
34 | O=C1c2ccccc2-c2onc3c(N4CCN(CCO)CC4)cc(N4CCN(C(=O)c5ccco5)CC4)c1c23 | -22.1%
35 | COc1cc(CNC(C)(C)C)cc(Br)c1OCc1cccs1.Cl | -28.7%
36 | O=C(O)C(=O)O.O=C(c1cccs1)N1CCN(Cc2cccc([N+](=O)[O-])c2)CC1 | -33.1%
37 | Cc1cccc(Cn2c(SCCN3CCCCC3)nc3c2c(=O)[nH]c(=O)n3C)c1 | -79.1%
38 | CCOC(=O)c1c(CN(CC)CC)oc2ccc(OC)cc12 | -61.9%
39 | O=C(c1ccco1)N1CCN(c2ccc(F)cc2)CC1 | -0.235%
40 | O=C(CCNC(=O)c1ccc([N+](=O)[O-])cc1)Nc1ccccc1N1CCCC1 | -34.6%
41 | O=S(=O)(Nc1ccc(Cc2ccncc2)cc1)c1ccc(Cl)c(Cl)c1 | -53.4%
42 | O=C(c1ccc(Cl)c(S(=O)(=O)N2CCCC2)c1)N1CCN(c2ncccn2)CC1 | -4.2%
43 | O=C(CN1CCOCC1)OCCCc1ccccc1 | 9.77%
44 | O=C(NCc1cccc(C(F)(F)F)c1)c1ccc(=O)[nH]c1 | 22.5%

Row | Structure (SMILES) | hERG current change (%, negative = inhibition) at 10uM
45 | O=S(=O)(Nc1ccncc1)c1ccc(Cl)c(Cl)c1 | 18.4%
46 | Br.Cc1ccc(C)c(C(=O)Cn2c(NCCO)nc3ccccc32)c1 | 6.12%
47 | O=C(Nc1ccccc1)c1ccc(S(=O)(=O)NCc2ccco2)cc1 | -11.6%
48 | Cc1ccc(CNC(=O)C2CCCN(c3nn4c(=O)cc(C)nc4s3)C2)cc1 (stereo not shown) | -31.1%
49 | Cn1c(=O)c2c(nc(CN3CCOCC3)n2CCc2ccccc2)n(C)c1=O | 7.53%
50 | O=C(CCS(=O)(=O)c1cccc2nonc12)N1CCOCC1 | 14.6%
51 | CN1C=CC2=C(C#N)C(N)C(C#N)(C#N)[C@H](c3ccccc3)[C@H]2C1 (stereo partly shown) | -4.67%
52 | CCOC(=O)C1CCN(CCC(=O)Nc2ccc(C)cc2)CC1 | -32.4%
53 | CCN1/C(=C2\C(=O)N(c3ccccc3)N=C2C)C=Cc2cc(C)ccc21 | -40%
54 | O=C(COc1ccccc1)Nc1c(C(=O)N2CCC(N3CCCCC3)CC2)oc2ccccc12 | -69%
55 | Cn1ncc(Br)c1C(=O)N1CCCC1 | 19%
56 | CC(C)CN(C(=O)COC(=O)c1ccc2c(c1)OCCO2)c1c(N)n(Cc2ccccc2)c(=O)[nH]c1=O | 5.66%
57 | CC12CCC(=O)N1C(C(=O)NCc1ccccc1Cl)CS2 (stereo not shown) | -9.42%
58 | COc1ccc(-c2cnnc(N/N=C/c3ccc(O)c(O)c3)n2)cc1 | 2.82%
59 | CCCCNC(=O)CC1NCCNC1=O (stereo not shown) | 22%
60 | CCCCN(C)CCN1C(=O)C2C(C(=O)Nc3ccc(Cl)cc3)C3C=CC2(O3)C1C(=O)NC1CCCCC1 (stereo not shown) | -70.2%
61 | Cc1cc(Nc2cccc(Br)c2)c2ccccc2n1 | -86.2%
62 | CSc1ccc(CN(C)C(=O)C2CCN(C(=O)Nc3ccccc3)CC2)cc1 | -67.4%
63 | CCN(CC)CCNc1ccc(Cl)cc1[N+](=O)[O-].Cl | -61.6%
64 | CSc1nnc2c(n1)OC(c1cccn1C)N(C(C)=O)c1ccccc1-2 (stereo not shown) | -10.1%
65 | CN(C)CCNc1ccc(-c2nn(C)c(=O)c3ccccc23)cc1[N+](=O)[O-] | -1.47%
66 | COc1cccc(OC)c1C(=O)OCC(=O)N(C)c1ccccc1 | 7.96%

Row | Structure (SMILES) | hERG current change (%, negative = inhibition) at 10uM
67 | O=S(=O)(/N=C(/NC(=S)Nc1ccccc1)c1ccccc1)c1ccc(Cl)cc1 | 18.9%
68 | COc1ccc(NC(=O)N2c3ccc(OC)cc3C(C)=CC2(C)C)cc1 | 20.1%
69 | COc1ccc(C(=S)N2CCOCC2)cc1OC(=O)c1cc(OC)c(OC)c(OC)c1 | 16.2%
70 | CSc1nc2ccccc2cc1/C=C(\C#N)c1cccc(Cl)c1 | 8.2%
71 | CC(=O)Nc1ccc(Nc2cc(C)nc3ccccc23)cc1 | -7.21%
72 | Cc1ccc(S(=O)(=O)Cc2ccc(C(=O)N3CCN(c4cc(C)ccc4C)CC3)o2)cc1 | -18.7%
73 | Cl.OCCCCNCc1cc(Br)ccc1OCc1ccccc1F | -24.7%
74 | O=C(c1ccc(F)c(F)c1)N1CCC2(CC1)NCCc1[nH]cnc12 | 10.3%
75 | O=C(O)c1cccnc1Cl | 10.7%
76 | O=C(NCc1cccnc1)c1cccc(-c2cc3ccccc3oc2=O)c1 | -63.9%
77 | COc1ccc(OCC(=O)Nc2ccc(S(=O)(=O)N3CCCCC3)cc2)cc1 | -20.2%
78 | Cc1cc(C(=O)OCC(=O)NC2CCCCC2)c(C)o1 | 9.12%
79 | COc1ccc2cc(CN(CCc3ccccc3)Cc3nnnn3CC3CCCO3)c(=O)[nH]c2c1 (stereo not shown) | -31.3%
80 | C[n+]1ccc(C(=O)N/N=C/c2ccco2)cc1.[I-] | 26.7%
81 | Cc1ccc(C(=O)N/C(=C/c2ccco2)C(=O)NCCCn2ccnc2)cc1 | -64.7%
82 | CCCCCN=CC1=C(O)CC(c2ccccc2)CC1=O (stereo not shown) | -6.98%
83 | COc1ccc(NC(=O)c2cn(CCC#N)nc2-c2ccccc2)cc1 | -7.59%
84 | COc1ccccc1N(CC(O)COc1c(C)cc(C)cc1C)S(=O)(=O)c1ccccc1 (stereo not shown) | -0.161%
85 | O=C(CSc1nnc2n(C3CCCC3)c(=O)c3ccccc3n12)N1CCCCCC1 | -51.1%
